Laboratory results: PubChem BioAssay (EPA / NIEHS)
Some compounds were tested as several samples or in several runs, with calls that do not always agree. Calls of active or inactive are those of the source. The calls were made as follows: active = hit-call score of the fitted dose curve at least 0.9, where 1 is the maximum; inactive = score below 0.9.

Key:
[1] = read-out: Vascular endothelial growth factor receptor 2 (Homo sapiens) (UniProt P35968); experiment: BSK_4H_VEGFRII: BioMAP Diversity Plus: 4H Assay for Vascular endothelial growth factor receptor 2 (VEGFR2) Biomarker Activity (AID 2283031); settings: primary human endothelial cells (HUVEC); actives raise or lower the signal
Method in brief: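 In this multiplexed HUVEC system, biomarker ELISA was performed after 24 h chemical exposure. Parallel SRB staining (TCA fixation, 560 nm) tracked cytotoxicity; DMSO served as baseline.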

[2] = read-out: Human Leukocyte Antigen - DR isotype (HLADR), HLA-DRA (gene 3122); experiment: BSK_BE3C_HLADR: BioMAP Diversity Plus: BE3C Assay for Human Leukocyte Antigen - DR isotype (HLADR) Biomarker Activity (AID 2283032); settings: primary human bronchial epithelial cells; actives raise or lower the signal
Method in brief: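 Human primary bronchial epithelial cells in the BE3C system were exposed to chemicals for 24 h, after which HLA-DR levels were quantified by ELISA. Activity was fitted bidirectionally, gain or loss of signal, against DMSO as negative control and baseline.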

[3] = read-out: Vascular cell adhesion molecule 1 (VCAM1), VCAM1 (gene 7412); experiment: BSK_4H_VCAM1: BioMAP Diversity Plus: 4H Assay for Vascular cell adhesion molecule 1 (VCAM1) Biomarker Activity (AID 2283033); settings: primary human endothelial cells (HUVEC); actives raise or lower the signal;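 also: cell-surface VCAM-1 protein measured by ELISA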
Method in brief: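 Primary human umbilical vein endothelial cells were exposed to chemicals for 24 h, after which VCAM-1 was quantified by ELISA. Responses were fitted bidirectionally against DMSO as negative control and activity baseline.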

[4] = read-out: Interferon-gamma inducible Protein 10 (IP10), CXCL10 (gene 3627); experiment: BSK_BE3C_IP10: BioMAP Diversity Plus: BE3C Assay for Interferon-gamma inducible Protein 10 (IP10) Biomarker Activity (AID 2283034); settings: primary human bronchial epithelial cells; actives raise or lower the signal
Method in brief: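 Human primary bronchial epithelial cells were exposed to chemicals for 24 hours, after which IP-10 levels were measured by ELISA. Data were fitted bidirectionally against DMSO, which served as the negative control and activity baseline.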

[5] = read-out: Monokine induced gamma interferon (MIG), CXCL9 (gene 4283); experiment: BSK_BE3C_MIG: BioMAP Diversity Plus: BE3C Assay for Monokine induced gamma interferon (MIG) Biomarker Activity (AID 2283035); settings: primary human bronchial epithelial cells; actives raise or lower the signal;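 also: MIG protein measured by ELISA in BE3C cultures after 24 h of dosing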
Method in brief: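 MIG level was determined by ELISA after 24 h chemical treatment of primary human bronchial epithelial cells. Values were fitted bidirectionally with DMSO as the negative control and activity baseline.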

[6] = read-out: urokinase plasminogen activator (uPA), PLAU (gene 5328); experiment: BSK_BE3C_uPA: BioMAP Diversity Plus: BE3C Assay for urokinase plasminogen activator (uPA) Biomarker Activity (AID 2283038); settings: primary human bronchial epithelial cells; actives raise or lower the signal;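 as to outcome: uPA protein level quantified by ELISA in cell cultures; uPA read one day after compound addition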
Method in brief: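 Using confluent primary human lung bronchial epithelial cultures, we dosed chemicals, waited 24 h, then ran a uPA ELISA, fitting bidirectionally against DMSO.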

[7] = read-out: Urokinase-type plasminogen activator receptor (uPAR), PLAUR (gene 5329); experiment: BSK_BE3C_uPAR: BioMAP Diversity Plus: BE3C Assay for Urokinase-type plasminogen activator receptor (uPAR) Biomarker Activity (AID 2283039); settings: primary human bronchial epithelial cells; actives raise or lower the signal;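 also: uPAR protein level measured by ELISA on the cells; cells exposed to compound for one day before measurement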
Method in brief: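 Primary human bronchial epithelial cells were dosed with chemical and harvested 24 h later; uPAR was quantified by ELISA. Activity was fitted bidirectionally against DMSO as negative control and baseline.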

[8] = read-out: Interleukin-6 (IL6), IL6 (gene 3569); experiment: BSK_CASM3C_IL6: BioMAP Diversity Plus: CASM3C Assay for Interleukin-6 (IL6) Biomarker Activity for (AID 2283040); settings: primary human coronary artery smooth muscle cells; actives raise or lower the signal
[9] = read-out: Transforming growth factor beta 1 (TGFb1), TGFB1 (gene 7040); experiment: BSK_BE3C_TGFb1: BioMAP Diversity Plus: BE3C Assay for Transforming growth factor beta 1 (TGFb1) Biomarker Activity (AID 2283036); settings: primary human bronchial epithelial cells; actives raise or lower the signal
Method in brief: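 Human primary bronchial epithelial cells (BE3C system) were dosed with chemical and TGF-b1 levels measured by ELISA at 24 h. Activity was fitted bidirectionally relative to DMSO negative control as baseline.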

[10] = read-out: Plasminogen activator inhibitor-1 (PAI1), SERPINE1 (gene 5054); experiment: BSK_BE3C_PAI1: BioMAP Diversity Plus: BE3C Assay for Plasminogen activator inhibitor-1 (PAI1) Biomarker Activity (AID 2283037); settings: primary human bronchial epithelial cells; actives raise or lower the signal
Method in brief: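 Human primary bronchial epithelial cells were exposed to chemical for 24 h, then PAI-1 was quantified by ELISA. Activity was fitted bidirectionally relative to the DMSO negative control baseline.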

SMILES | outcome [1] | AC50 [2] | outcome [2] | outcome [3] | outcome [4] | outcome [5] | outcome [6] | outcome [7] | outcome [8] | outcome [9] | outcome [10] | AC50 [6]
FC(F)C(F)(F)COCC1CO1 (configuration not stated) | inactive | 45.8 µM (active) | inactive | inactive | inactive | inactive | inactive | inactive | inactive | – | – | –
O=C1CN(N=Cc2ccc([N+](=O)[O-])o2)C(=O)N1 | inactive | – | inactive | inactive | inactive | inactive | inactive | inactive | inactive | inactive | inactive | –
O=S(=O)(O)c1ccc(N=Nc2c(O)ccc3cc(S(=O)(=O)O)ccc23)cc1 | inactive | – | inactive | inactive | inactive | inactive | inactive | inactive | inactive | inactive | inactive | –
OC[C@H]1O[C@@](CO)(O[C@H]2O[C@H](CO)[C@@H](O)[C@H](O)[C@H]2O)[C@@H](O)[C@@H]1O | inactive | – | inactive | inactive | inactive | inactive | inactive | inactive | inactive | inactive | inactive | –
CCCC(CCC)C(=O)O | inactive | – | inactive | inactive | inactive | inactive | inactive | inactive | inactive | inactive | inactive | –
CC(=O)c1ccccc1 | inactive | – | inactive | inactive | inactive | inactive | inactive | inactive | inactive | inactive | inactive | –
CC(C)CCCCCCOC(=O)C1CCCCC1C(=O)OCCCCCCC(C)C (configuration not stated) | inactive | – | inactive | inactive | inactive | inactive | inactive | inactive | inactive | inactive | inactive | –
O=S1(=O)CCCO1 | inactive | – | inactive | inactive | inactive | inactive | inactive | inactive | inactive | inactive | inactive | –
CCCCN1C(=O)[C@@H]([C@H](O)C2CCCCC2)NC(=O)C12CCN(Cc1ccc(Oc3ccc(C(=O)O)cc3)cc1)CC2 | inactive | – | inactive | inactive | inactive | inactive | inactive | inactive | inactive | inactive | – | –
NC(=O)NN=Cc1ccc([N+](=O)[O-])o1 | inactive | – | inactive | inactive | inactive | inactive | – | inactive | inactive | inactive | – | 7.99 µM (active)
